Experimental findings from PubChem BioAssay (EPA / NIEHS) are described below.

Several values for one entry are separate records, joined by “and”; a condition that tells them apart may be missing. Equal entries are not always repeated. Activity calls are given as the source filed them. The calls were made as follows: active = hit-call score of the fitted dose curve at least 0.9, where 1 is the maximum; inactive = score below 0.9.

As a reminder, the AC50 is the concentration giving half of the maximal activity seen.

Read-out in experiment [1]: Interleukin-6 (IL6), IL6 (gene 3569)
Kind of experiment: BSK_CASM3C_IL6: BioMAP Diversity Plus: CASM3C Assay for Interleukin-6 (IL6) Biomarker Activity for (AID 2283040). Conditions: primary human coronary artery smooth muscle cells; actives raise or lower the signal.

Read-out in experiment [2]: Tissue plasminogen activator (tPA), PLAT (gene 5327)
Kind of experiment: BSK_BE3C_tPA: BioMAP Diversity Plus: BE3C Assay for Tissue plasminogen activator (tPA) Biomarker Activity (AID 2283041).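 As to outcome: tPA level quantified by ELISA one day after compound addition.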 As to conditions: primary human bronchial epithelial cells; actives raise or lower the signal. In outline:
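Gain- or loss-of-signal in tPA, measured by ELISA, derived by bidirectional fitting against DMSO. Cells: human primary bronchial epithelial; read at 24 h after chemical dosing.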

Read-out in experiment [3]: Interleukin-8 (IL8), CXCL8 (gene 3576)
Kind of experiment: BSK_CASM3C_IL8: BioMAP Diversity Plus: CASM3C Assay for Interleukin-8 (IL8) Biomarker Activity (AID 2283042).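 Also: IL-8 protein level quantified by ELISA.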 As to conditions: primary human coronary artery smooth muscle cells; actives raise or lower the signal.

Read-out in experiment [4]: Human Leukocyte Antigen - DR isotype (HLADR), HLA-DRA (gene 3122)
The experiment in a line: BSK_CASM3C_HLADR: BioMAP Diversity Plus: CASM3C Assay for Human Leukocyte Antigen - DR isotype (HLADR) Biomarker Activity (AID 2283043).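 Also: cell-surface HLA-DR protein level quantified by ELISA.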 Conditions: primary human coronary artery smooth muscle cells; actives raise or lower the signal.

Read-out in experiment [5]: Macrophage colony-stimulating factor (MCSF), CSF1 (gene 1435)
The experiment in a line: BSK_CASM3C_MCSF: BioMAP Diversity Plus: CASM3C Assay for Macrophage colony-stimulating factor (MCSF) Biomarker Activity (AID 2283044).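 Also: M-CSF protein amount quantified by ELISA after 24 h exposure.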 As to conditions: primary human coronary artery smooth muscle cells; actives raise or lower the signal.

Read-out in experiment [6]: Low-density lipoprotein receptor (LDLR), LDLR (gene 3949)
The experiment in a line: BSK_CASM3C_LDLR: BioMAP Diversity Plus: CASM3C Assay for Low-density lipoprotein receptor (LDLR) Biomarker Activity (AID 2283045).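 Also: LDLR protein level on the cell surface quantified by ELISA.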 Conditions: primary human coronary artery smooth muscle cells; actives raise or lower the signal.

Read-out in experiment [7]: Monocyte Chemoattractant Protein-1 (MCP1), CCL2 (gene 6347)
The experiment in a line: BSK_CASM3C_MCP1: BioMAP Diversity Plus: CASM3C Assay for Monocyte Chemoattractant Protein-1 (MCP1) Biomarker Activity (AID 2283046).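 Also: MCP-1 level quantified by ELISA 24 h after dosing.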 Conditions: primary human coronary artery smooth muscle cells; actives raise or lower the signal.

A short description of experiment [8]: BSK_CASM3C_Proliferation: Cell Proliferation Assessment in the BioMAP Diversity Plus: CASM3C Assay (AID 2283047).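 Also: sulforhodamine B total protein stain as relative cell number at 560 nm; sub-confluent cells exposed 48 h before staining; fitted both ways against DMSO so gain or loss of cell number.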 As to conditions: primary human coronary artery smooth muscle cells.
Read-out in experiment [9]: Monokine induced gamma interferon (MIG), CXCL9 (gene 4283)
The experiment in a line: BSK_CASM3C_MIG: BioMAP Diversity Plus: CASM3C Assay for Monokine induced gamma interferon (MIG) Biomarker Activity (AID 2283048).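 Also: MIG protein level measured by ELISA.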 Conditions: primary human coronary artery smooth muscle cells; actives raise or lower the signal.

Read-out in experiment [10]: serum amyloid A (SAA), SAA1 (gene 6288)
Kind of experiment: BSK_CASM3C_SAA: BioMAP Diversity Plus: CASM3C Assay for serum amyloid A (SAA) Biomarker Activity (AID 2283049).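 Also: SAA protein level quantified by ELISA.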 As to conditions: primary human coronary artery smooth muscle cells; actives raise or lower the signal.

Take `CC(C)(C)c1cc(CCC(=O)NCCCCCCNC(=O)CCc2cc(C(C)(C)C)c(O)c(C(C)(C)C)c2)cc(C(C)(C)C)c1O`: the outcome in [1], in experiment [2], in experiment [3], in experiment [4], in [5] and in experiment [6] was inactive. Also, the outcome in experiment [8], in [9] and in experiment [10] was inactive. The AC50 in [7] was 0.824 µM (active).
For the compound `CN(C(=O)C(F)(F)C(F)(F)C(F)(F)F)[Si](C)(C)C`, the result in [1], in experiment [2], in experiment [3], in experiment [4], in experiment [5] and in [6] was inactive. In addition, the outcome in experiment [7], in experiment [8], in [9] and in experiment [10] was inactive.
For the compound `OCC(F)(F)C(F)(F)C(F)(F)CO`, the result in [1], in experiment [2], in experiment [3], in [4], in experiment [5] and in experiment [6] was inactive. Besides, the outcome in experiment [7], in experiment [8], in experiment [9] and in [10] was inactive.
For `O=C(O)C(F)(F)C(F)(F)C(F)(F)C(F)(F)C(F)(F)C(F)(F)C(F)F`, the result in experiment [1], in [2], in [3], in [4], in experiment [5] and in experiment [6] was inactive. Further, the result in [7], in experiment [8], in [9] and in experiment [10] was inactive.
As to `OCCCC(F)(F)C(F)(F)C(F)(F)C(F)(F)C(F)(F)C(F)(F)C(F)(F)C(F)(F)F`, the result in [1] was inactive. Also, the AC50 in experiment [2] is 49.7 µM (active) and 47.2 µM (active); in experiment [3] it was 38.9 µM (active) and 35.8 µM (active); in [4], 50.3 µM (active) and 50.6 µM (active); in experiment [5] it was 29.1 µM (active) and 35.6 µM (active); in [6], 43.9 µM (active) and 45.4 µM (active); in experiment [7] it was 41.6 µM (active) and 42.8 µM (active). Besides, the AC50 in [8] is 21 µM (active) and 39.5 µM (active); in [9], 46.8 µM (active) and 44.5 µM (active); in experiment [10] it was 45.1 µM (active) and 40.2 µM (active).
In the case of `CC(C)CCCC(C)CCO` (stereo not given), the AC50 in experiment [1] was 32.5 µM (active); in experiment [2] it was 26 µM (active); in experiment [4], 32.2 µM (active); in experiment [5], 32.3 µM (active); in [6] it was 32.1 µM (active); in [7] it was 31.2 µM (active). Besides, the figures for the concentration at half-maximal activity (AC50) in [8], in [9] and in [10] were 30.9 µM (active), 29.7 µM (active) and 29.6 µM (active), respectively. Moreover, in experiment [3], the result was inactive.
As for `CCN(CC)c1ccc(N=Nc2ccccc2)cc1`, the result in [1], in experiment [3], in experiment [5], in experiment [6], in experiment [9] and in experiment [10] was inactive. Further, the half-maximal activity concentration (AC50) in experiment [2] is 27.7 µM (active); in [4], 31.9 µM (active); in experiment [7], 4.07 µM (active); in [8], 8.48 µM (active).
`COC(F)(C(F)F)C(F)(F)F` (stereo not given): the result in experiment [1], in experiment [2], in experiment [3], in [4], in experiment [5] and in experiment [6] was inactive. Besides, the result in [7], in [8], in experiment [9] and in [10] was inactive.
As for `FC(F)(F)C(F)(F)C(F)(F)C(F)(F)C(F)(F)C(F)(F)CC[Si](Cl)(Cl)Cl`, the outcome in experiment [1], in experiment [2], in experiment [3], in experiment [4], in experiment [5] and in experiment [6] was inactive. Further, the result in experiment [7], in [8], in experiment [9] and in experiment [10] was inactive.
Regarding `O=C(O)CCC(F)(F)C(F)(F)C(F)(F)C(F)(F)C(F)(F)C(F)(F)C(F)(F)F`, the result in experiment [1], in experiment [2], in [3], in [4], in experiment [5] and in experiment [6] was inactive. Besides, the result in [7], in experiment [8], in experiment [9] and in experiment [10] was inactive.
Consider `O=C(O)C(F)(F)OC(F)(F)C(F)(F)OC(F)(F)C(F)(F)OC(F)(F)F`, for which the outcome in [1], in experiment [2], in [3], in experiment [4], in experiment [5] and in experiment [6] was inactive. Further, the outcome in experiment [7], in [8], in experiment [9] and in [10] was inactive.
On to `O=C=NCc1cccc(CN=C=O)c1`, for which the outcome in [1], in [2], in [3], in experiment [4], in experiment [5] and in experiment [6] was inactive. The result in [7], in experiment [8], in experiment [9] and in experiment [10] was inactive.
`C=C(C)C(=O)OCC(F)(F)C(F)(F)C(F)(F)C(F)F`: the result in experiment [1], in experiment [2], in [3], in experiment [4], in experiment [5] and in [6] was inactive. Further, the result in [7], in experiment [8], in experiment [9] and in experiment [10] was inactive.
Consider `Nc1cc([N+](=O)[O-])cc(Cl)c1O`, for which the result in experiment [1], in experiment [2], in experiment [3], in experiment [4], in [5] and in experiment [6] was inactive. In addition, the outcome in experiment [7], in [8], in experiment [9] and in experiment [10] was inactive.
As to `NCC(F)(F)C(F)(F)C(F)(F)C(F)(F)C(F)(F)C(F)(F)F`, the result in experiment [1], in experiment [2], in [3], in experiment [4], in [5] and in experiment [6] was inactive. The result in experiment [7], in experiment [8], in [9] and in experiment [10] was inactive.
With `O=C=Nc1cccc2c(N=C=O)cccc12`, the result in [1], in experiment [2], in [3], in experiment [4], in [5] and in [6] was inactive. Besides, the result in [7], in experiment [8], in experiment [9] and in experiment [10] was inactive.
